In ChEMBL document CHEMBL3433997, “St. Jude Leishmania screening dataset” (2016):
“And” between values parts separate entries of the source, which are not always exact repeats. Equal entries are not always repeated.

Target: Solute carrier family 2, facilitated glucose transporter member 1 (Homo sapiens) (UniProt P11166)
Experiment: ST_JUDE_LEISH: Cytotoxicity at 2uM final concentration against transgenic Leishmania Mexicana promastigotes LmGLUT1 that are glucose transport deficient and complemented with the human glucose transporter GLUT1. Activity is measured by DNA content using SYBR green in vitro
Type: functional

Chain of Solute carrier family 2, facilitated glucose transporter member 1 (Homo sapiens) (P11166 whole entry): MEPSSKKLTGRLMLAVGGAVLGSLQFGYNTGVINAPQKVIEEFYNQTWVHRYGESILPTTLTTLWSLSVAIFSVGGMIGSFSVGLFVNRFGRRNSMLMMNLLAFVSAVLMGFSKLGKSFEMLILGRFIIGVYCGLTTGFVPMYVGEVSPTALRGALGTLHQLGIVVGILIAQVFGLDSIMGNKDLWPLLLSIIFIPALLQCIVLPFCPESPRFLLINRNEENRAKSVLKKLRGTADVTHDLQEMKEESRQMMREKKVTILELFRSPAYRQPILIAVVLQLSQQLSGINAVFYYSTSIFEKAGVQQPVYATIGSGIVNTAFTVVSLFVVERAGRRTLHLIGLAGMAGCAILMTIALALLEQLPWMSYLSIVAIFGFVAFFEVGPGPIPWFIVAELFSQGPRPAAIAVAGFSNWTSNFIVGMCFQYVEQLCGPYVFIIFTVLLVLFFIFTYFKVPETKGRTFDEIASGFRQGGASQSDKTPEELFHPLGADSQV

Row | Compound | inhibition
1 | Cc1ccc(C2=NNC3(S2)C(=O)Nc2ccc(C)cc23)cc1 (stereo not given) | -2.4%
2 | CCC(CC)(Cc1ccccc1)NC(=O)[C@H](CC1CCCCC1)Nc1ccc(C#N)c2ccccc12 | -1.5%
3 | CS(=O)(=O)c1cc2c(Nc3ccc(N4CCOCC4)cc3)c(C(N)=O)cnc2cc1Br | 4.41%
4 | COc1cccc(CNC(=O)c2ccnc(-c3cccc(CN(C)C4CCN(C)CC4)c3)c2)c1 | -0.04%
5 | Cc1ccc2c(c1[N+](=O)[O-])N=NCC2Oc1ccccc1 (stereo not given) | 10.8%
6 | CCOC(=O)N1NC(=O)N(c2ccccc2)C1(c1ccccc1)c1ccccc1 | 2.45%
7 | Cc1cc(Nc2ncc3c(n2)N(C2CCC2)CC3)ccc1N1CCN(C)CC1 | 0.65%
8 | CCCCc1ccc(Cc2cnc3nc(N)nc(N)c3c2C)cc1 | 11.6%
9 | Cc1[nH]c(C)c(-c2ccc(OCc3cc(F)cc(F)c3)nc2)c(=O)c1Cl | 5.4%
10 | CC(=O)Nc1ccc(CN2CCCN(c3cc(NC(=O)c4cccc(C)c4)ccn3)CC2)cc1 | 8.6%
11 | COc1ccc2c(c1)CC(C)(C)NC2CCCCCCCCC1NC(C)(C)Cc2cc(OC)ccc21 (stereo not given) | 2.26%
12 | Cc1cc(NC(=O)NC(=N)N)ccc1Cl | 6.27%
13 | Cc1ccc2nc(C)cc(NC(=O)Nc3ccc(N(C)C)cc3)c2c1 | 7.58%
14 | COc1ccc(-c2ccc(CNC(=O)c3ccc(C#N)cc3)c(F)c2)cc1CN1CCCN(C)CC1 | 0.92%
15 | Cc1cccc2nc(-c3ccc(-c4cccc(CNCCc5ccncc5)c4)cc3)[nH]c12 | 5.55%
16 | CC(C)(C)c1ccc(NC(=O)c2ccc(CN3CCCN(Cc4ccc(F)cc4)CC3)cc2)cc1 | 2.24%
17 | Cc1cc(NC(=O)c2coc3cc(F)c(N4CC(C)N(C)C(C)C4)cc23)ccc1-n1ccnc1 (stereo not given) | 2.32%
18 | O=C(Nc1cccc(F)c1)N[C@H]1CCN(CCCCCNC(=O)C2CC2c2ccc(Cl)c(Cl)c2)C1 (stereo not given in full) | 4.75%
19 | CCOC(=O)C(C(=O)OCC)c1nc(C)ns1 | -1.35%
20 | CO/C(=C\C=C\c1cc2cc(Cl)c(Cl)cc2[nH]1)C(=O)NCCCN1CCN(c2ccc(OC)cc2)CC1 | 2.11%

Row | Compound | inhibition
21 | Ic1cc(CNC2CCCCC2)ccc1OCc1cccc(COc2ccc(CNC3CCCCC3)cc2I)c1 | 4.09%
22 | NC1CCN(Cc2cccc(-c3ccc(-c4nc5cc(C(F)(F)F)ccc5[nH]4)cc3)c2)C1 (stereo not given) | 0.52%
23 | CC(C)C[C@H](Nc1ccc(C#N)c2ccccc12)C(=O)NC(C)(C)C12CC3CC(CC(C3)C1)C2 | 4.34%
24 | COc1cc(CNCCCNc2cc(=O)c3ccccc3[nH]2)c2c(c1)C(C)CN2C(=O)OC(C)(C)C (stereo not given) | 9.27%
25 | Cc1cccc2nc(-c3ccc(-c4ccc(CN5CCC(N)C5)cc4)s3)[nH]c12 (stereo not given) | -3.3%
26 | CNC(=O)c1ccccc1Nc1nc(Nc2ccc(N3CCOCC3)cc2)ncc1Cl | 77.2%
27 | O=C(Nc1ccc(OC2CCN(Cc3ccsc3)CC2)c(Cl)c1)c1cccs1 | 7.63%
28 | CCN1CCC(N(Cc2ccc(-c3ccc(C(F)(F)F)cc3)cc2)C(=O)Cn2nc(C)c(=O)cc2SCc2ccc(F)cc2)CC1 | 0.5%
29 | CCC(C)C#Cc1c(C)nc(N)nc1N (stereo not given) | 0.18%
30 | CCCCCCCNC(=O)NCC1CCCN(CCCCCNC(=O)/C=C/c2ccc(Cl)c(Cl)c2)C1 (stereo not given) | 1.71%
31 | NC1=NC(c2ccccc2)(c2cccc(O)c2)C(=O)N1CCCc1ccccc1 (stereo not given) | 10.4% and 2.82%
32 | COC(=O)[C@@H](NC(=O)[C@@H](Nc1ccc(C#N)c2ccccc12)C(C)(C)C)c1ccc(O)cc1 | 2.65%
33 | Cc1cccc2nc(-c3cccc(-c4cccc(NC(=O)c5cnccc5C(F)(F)F)c4)c3)[nH]c12 | 3.64%
34 | COc1c(C2CCN(CCCCNC(=O)c3ccc(-c4ccc(C#N)cc4)cc3)CC2)ccc2c1C(C)(C)CCC2(C)C | 1.57%
35 | COc1ccc(N2CCN(CCCN3CCN(C(=O)c4ccc(/C=C/c5ccc(Cl)c(Cl)c5)cc4)CC3)CC2)c(OC)c1 | 6.35%
36 | CC(Cc1ccc(NC(=O)c2ccc(CNCc3ccccc3)cc2)cc1)N(CCc1cccc(Cl)c1)C(=O)OC(C)(C)C (stereo not given) | 6.08%
37 | CCN(CC)CCN(Cc1ccc(-c2ccc(C(F)(F)F)cc2)cc1)C(=O)Cn1c(CCc2cccc(F)c2F)cc(=O)c(C)c1C | 11.5%
38 | Cc1noc(C)c1-c1cccc(CNCc2cccc(-c3cccc(-c4nc5cccc(C)c5[nH]4)c3)c2)c1 | -0.61%
39 | O=C(/C=C/c1ccccc1Cl)NC1CCC(CN2CCC(c3c[nH]c4ccncc34)CC2)CC1 (stereo not given) | -0.19%
40 | Cc1cc(C2CCN(CCCCNC(=O)c3ccc(NC(=O)c4ccc(Cl)cc4)cc3)CC2)c(C)cc1OC(C)C | -1.59%
